Measured values from ChEMBL document CHEMBL1961873, “Compounds: GSK PKIS; Assays: Nanosyn kinase panel” (2012).

molecular target: Mitogen-activated protein kinase 1 (Homo sapiens) (UniProt P28482); details: at 1 µM
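Further: values are mean inhibition, from the GSK PKIS collection.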

Sequence of Mitogen-activated protein kinase 1 (Homo sapiens) (P28482 whole entry): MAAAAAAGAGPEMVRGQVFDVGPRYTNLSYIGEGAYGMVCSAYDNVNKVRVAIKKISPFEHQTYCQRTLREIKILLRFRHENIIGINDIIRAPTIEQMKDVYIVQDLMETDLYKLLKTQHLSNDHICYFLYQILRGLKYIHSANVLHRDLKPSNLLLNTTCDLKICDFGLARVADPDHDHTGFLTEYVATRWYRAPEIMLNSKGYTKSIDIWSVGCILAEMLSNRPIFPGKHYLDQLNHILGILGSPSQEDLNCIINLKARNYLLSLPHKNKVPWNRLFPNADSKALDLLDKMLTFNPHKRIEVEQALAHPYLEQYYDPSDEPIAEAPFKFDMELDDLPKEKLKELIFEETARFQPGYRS

SMILES | inhibition [%]
Cc1ccc(C(=O)NC2CC2)cc1-c1ccc2[nH]ncc2c1 | -5.22
OCc1ccc(-c2nc(-c3ccccn3)c(-c3ccc4c(c3)OCO4)[nH]2)cc1 | 3.7
CC(C)c1ccc2c(c1)NC(=O)/C2=N/Nc1ccc(S(N)(=O)=O)cc1 | 0.4
CN(C)C(=O)O[C@@H]1CN[C@@H](C#Cc2cc3ncnc(Nc4ccc(OCc5cccc(F)c5)c(Cl)c4)c3s2)C1 | 1.96
COc1cccc(-n2nc(C)c3c(N/N=C(\C)c4ccncc4)ncnc32)c1 | 1.42
COC(=O)c1ccc2c(c1)C(=Cc1cc(Br)c(O)c(Br)c1)C(=O)N2 | 6.19
Oc1cccc(-c2nc(-c3ccccc3)[nH]c2-c2ccncc2)c1 | 5.82
NS(=O)(=O)c1ccc(N/N=C2\C(=O)Nc3ccc(Cl)cc32)cc1 | 4.79
COC(=O)Nc1nc2cc(Oc3ccc(NC(=O)Nc4cccc(Br)c4)cc3)ccc2[nH]1 | 2.49
COC(=O)c1cncc(/C=C/c2c(C)cc(O)cc2C)c1 | 4.13
COc1cc(/C=N/Nc2ncnc3c2cnn3C(C)C)ccc1O | 2.57
CCS(=O)(=O)c1ccc(OC)c(Nc2nccc(N(C)c3ccc4c(C)n[nH]c4c3)n2)c1 | 5.64
[O-][S+]1CCN(Cc2ccc(-c3ccc4ncnc(Nc5ccc(OCc6ccccc6)c(Cl)c5)c4c3)o2)CC1 | 4.09
c1ccc(Cc2nc3ccc(Nc4ncnc5ccccc45)cc3[nH]2)cc1 | 3.76
CCS(=O)(=O)c1ccc(OC)c(Nc2ncc(-c3cccc(OC)c3)o2)c1 | 1.18
CCn1c(-c2nonc2N)nc2ccc(F)cc21 | 8.85
CN(C)c1cc2c(Nc3ccc4c(cnn4Cc4ccccc4)c3)ncnc2cn1 | 3.41

SMILES | inhibition [%]
COc1cc2ncnc(Nc3ccc4c(cnn4Cc4ccccc4)c3)c2cc1OC | 4.22
O=C1Nc2ccc(-c3cccnc3)cc2C1=Cc1cc(Br)c(O)c(Br)c1 | 3.37
COc1cc2ncnc(Nc3ccc(C)c(O)c3)c2cc1OC | 7.98
Cc1ccc2c(-c3ccnc(Nc4ccc5c(c4)OCCO5)n3)c(-c3ccc(C(F)(F)F)cc3)nn2n1 | 2.01
Cc1ccc2c(-c3ccnc(Nc4cccc(C(F)(F)F)c4)n3)c(-c3ccccc3)nn2n1 | 9.3
C[C@@H](Oc1cc(-n2cnc3ccc(OC[C@@H](O)CO)cc32)sc1C(N)=O)c1ccccc1Cl | -1.64
CN(C)CCCn1c(-c2nonc2N)nc2cnccc21 | 4.9
CN(c1ccc(NC(=O)Nc2ccc(OC(F)(F)F)cc2)cc1)c1ccnc(Nc2cccc(S(N)(=O)=O)c2)n1 | 3.93
O=C1Nc2ccccc2/C1=C/Nc1ccc2[nH]c(=O)[nH]c2c1 | 5.63
Cc1ccc2c(c1)/C(=N/Nc1ccc(S(N)(=O)=O)cc1)C(=O)N2 | 2.7
CCCN1CCCC(c2ccc(Nc3nc(Nc4cc(F)ccc4C(N)=O)c4cc[nH]c4n3)c(OC)c2)C1 (centres undefined) | 36.5
Nc1nccc(-c2c(-c3ccc(F)cc3)nn3cc(C(F)(F)F)ccc23)n1 | 0.2
NS(=O)(=O)c1ccc(-c2cc3ccncc3cc2OCc2ccccc2)cc1 | 3.37
NC(=O)c1sc(-n2cnc3ccccc32)cc1OCc1ccccc1Br | 5.56
O=S(=O)(CCOCc1ccc(-c2ccc3ncnc(Nc4ccc(OCc5cccc(F)c5)c(Cl)c4)c3c2)o1)c1ccccc1 | 3.54
Nc1ccc(C#Cc2cncnc2Nc2ccc(OCc3cccc(F)c3)c(Cl)c2)cc1 | 3.67
ON=C1CCc2cc(-c3nc(C4CCNCC4)[nH]c3-c3ccncc3)ccc21 | 1.85
